The entries come from a sample that favours the strongest signals as a whole.
What was measured:
Test in all cases: glycan array binding signal (z-score within array); higher = stronger binding
Conditions in all cases: glycan notation: IUPAC condensed, linker removed
Glc(a1-4)Glc = molecular target: Glc(a1-4)Glc
How it was run: (§1)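 Glycan array binding is given as a within-array Z-score, which can be read as non-binding when negative. The arrays, 3228 of them, came from the Consortium for Functional Glycomics database and were retained only where the protein sequence was available. Z-scores were averaged across arrays of the same protein sequence at different concentrations or buffers and across linkers.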

Glc(b1-4)Glc = molecular target: Glc(b1-4)Glc
How it was run: as §1

GlcA(b1-6)Gal = molecular target: GlcA(b1-6)Gal
How it was run: as §1

[1] = molecular target: GlcA3S(b1-3)Gal(b1-4)GlcNAc(b1-2)Man
How it was run: as §1

[2] = molecular target: GlcNAc(b1-2)Man(a1-3)[GlcNAc(b1-4)][GlcNAc(b1-2)Man(a1-6)]Man(b1-4)GlcNAc(b1-4)[Fuc(a1-6)]GlcNAc
How it was run: as §1

[3] = molecular target: GlcNAc(b1-3)Gal(b1-4)GlcNAc(b1-3)Gal(b1-4)GlcNAc
How it was run: as §1

[4] = molecular target: GlcNAc(b1-3)Gal(b1-4)GlcNAc(b1-3)Gal(b1-4)GlcNAc(b1-2)Man(a1-3)[GlcNAc(b1-3)Gal(b1-4)GlcNAc(b1-3)Gal(b1-4)GlcNAc(b1-2)Man(a1-6)]Man(b1-4)GlcNAc(b1-4)[Fuc(a1-6)]GlcNAc
How it was run: as §1

[5] = molecular target: GlcNAc(b1-3)Gal(b1-4)GlcNAc(b1-3)Gal(b1-4)GlcNAc(b1-3)Gal(b1-4)GlcNAc(b1-2)Man(a1-3)[GlcNAc(b1-3)Gal(b1-4)GlcNAc(b1-3)Gal(b1-4)GlcNAc(b1-3)Gal(b1-4)GlcNAc(b1-2)Man(a1-6)]Man(b1-4)GlcNAc(b1-4)GlcNAc
How it was run: as §1

[6] = molecular target: GlcNAc(b1-3)Gal(b1-4)GlcNAc(b1-3)Gal(b1-4)GlcNAc(b1-3)Gal(b1-4)GlcNAc(b1-3)Gal(b1-4)GlcNAc(b1-2)Man(a1-3)[GlcNAc(b1-3)Gal(b1-4)GlcNAc(b1-3)Gal(b1-4)GlcNAc(b1-3)Gal(b1-4)GlcNAc(b1-3)Gal(b1-4)GlcNAc(b1-2)Man(a1-6)]Man(b1-4)GlcNAc(b1-4)GlcNAc
How it was run: as §1

[7] = molecular target: GlcNAc(b1-4)GlcNAc(b1-4)GlcNAc(b1-4)GlcNAc(b1-4)GlcNAc
How it was run: as §1

Man(a1-6)Man = molecular target: Man(a1-6)Man
How it was run: as §1

[8] = molecular target: Neu5Ac(a2-3)Gal(b1-3)GlcNAc
How it was run: as §1

[9] = molecular target: Neu5Ac(a2-3)Gal(b1-4)GlcNAc(b1-2)Man
How it was run: as §1

[10] = molecular target: Neu5Ac(a2-3)Gal(b1-4)GlcNAc(b1-3)Gal(b1-4)GlcNAc(b1-2)Man(a1-3)[Neu5Ac(a2-3)Gal(b1-4)GlcNAc(b1-3)Gal(b1-4)GlcNAc(b1-2)Man(a1-6)]Man(b1-4)GlcNAc(b1-4)GlcNAc
How it was run: as §1

[11] = molecular target: Neu5Ac(a2-3)Gal(b1-4)GlcNAc(b1-3)Gal(b1-4)GlcNAc(b1-3)[Neu5Ac(a2-3)Gal(b1-4)GlcNAc(b1-3)Gal(b1-4)GlcNAc(b1-6)]GalNAc
How it was run: as §1

[12] = molecular target: Neu5Ac(a2-3)Gal(b1-4)[Fuc(a1-3)]GlcNAc(b1-2)Man
How it was run: as §1

[13] = molecular target: Neu5Ac(a2-3)Gal(b1-4)[Fuc(a1-3)]GlcNAc(b1-6)[Neu5Ac(a2-3)Gal(b1-3)]GalNAc
How it was run: as §1

[14] = molecular target: Neu5Ac(a2-3)Gal6S(b1-4)GlcNAc
How it was run: as §1

Neu5Ac(a2-3)GalNAc = molecular target: Neu5Ac(a2-3)GalNAc
How it was run: as §1

[15] = molecular target: Neu5Ac(a2-3)[Neu5Ac(a2-6)]GalNAc
How it was run: as §1

[16] = molecular target: Neu5Ac(a2-6)Gal(b1-4)GlcNAc(b1-2)Man
How it was run: as §1

[17] = molecular target: Neu5Ac(a2-6)Gal(b1-4)GlcNAc(b1-2)Man(a1-3)[Gal(b1-4)GlcNAc(b1-2)Man(a1-6)]Man(b1-4)GlcNAc(b1-4)GlcNAc
How it was run: as §1

[18] = molecular target: Neu5Ac(a2-6)Gal(b1-4)GlcNAc(b1-3)Gal(b1-4)[Fuc(a1-3)]GlcNAc(b1-3)Gal(b1-4)[Fuc(a1-3)]GlcNAc
How it was run: as §1

[19] = molecular target: Neu5Ac(a2-6)GalNAc(b1-4)GlcNAc6S
How it was run: as §1

[20] = molecular target: Neu5Ac(a2-8)Neu5Ac(a2-8)Neu5Ac(a2-8)Neu5Ac(a2-3)[GalNAc(b1-4)]Gal(b1-4)Glc
How it was run: as §1

[21] = molecular target: Neu5Gc(a2-3)Gal(b1-3)GlcNAc
How it was run: as §1

[22] = molecular target: Neu5Gc(a2-3)Gal(b1-4)GlcNAc
How it was run: as §1

[23] = molecular target: Neu5Gc(a2-3)Gal(b1-4)GlcNAc(b1-3)Gal(b1-4)GlcNAc(b1-2)Man(a1-3)[Neu5Gc(a2-3)Gal(b1-4)GlcNAc(b1-3)Gal(b1-4)GlcNAc(b1-2)Man(a1-6)]Man(b1-4)GlcNAc(b1-4)GlcNAc
How it was run: as §1

B1: Nc3LysM-2 (protein)
chain: AHVLQARQSVSCDFATAANTGDTCASFAAAWGITEAAFAKLNPGVSCPGNLIAGSEYCVIGTVSTGAPTTTKAATTSTTPPTTTTTTKATTLSTSTTSVSPTGPSPQMPSITSTCNKFYQVQSGDGCWSIEQAQGVSASDFMAWNKAVDAQCDNLWLGYYVCVGVKGGSSPPPTTTTKPASSSAPTPQMPNTVSNCKKFHKVVSGDGCWAIEQAAGISASDFAKWNPYVDAACDNLWLGYYVCIGV
Glc(a1-4)Glc
  glycan array binding signal (z-score): -0.04
Glc(b1-4)Glc
  glycan array binding signal (z-score): -1.11
GlcA(b1-6)Gal
  glycan array binding signal (z-score): 2.36
[1]
  glycan array binding signal (z-score): 0.714
[2]
  glycan array binding signal (z-score): -0.543
[3]
  glycan array binding signal (z-score): 0.247
[4]
  glycan array binding signal (z-score): 3.4
[5]
  glycan array binding signal (z-score): -0.959
[6]
  glycan array binding signal (z-score): -0.307
[7]
  glycan array binding signal (z-score): 3.61
Man(a1-6)Man
  glycan array binding signal (z-score): 0.852
[8]
  glycan array binding signal (z-score): 0.767
[9]
  glycan array binding signal (z-score): 0.06
[10]
  glycan array binding signal (z-score): 4.26
[11]
  glycan array binding signal (z-score): -0.674
[12]
  glycan array binding signal (z-score): -0.075
[13]
  glycan array binding signal (z-score): 2.08
[14]
  glycan array binding signal (z-score): -0.155
Neu5Ac(a2-3)GalNAc
  glycan array binding signal (z-score): -1.24
[15]
  glycan array binding signal (z-score): 0.668
[16]
  glycan array binding signal (z-score): 0.422
[17]
  glycan array binding signal (z-score): -0.256
[18]
  glycan array binding signal (z-score): 0.118
[19]
  glycan array binding signal (z-score): -2.04
[20]
  glycan array binding signal (z-score): 0.938
[21]
  glycan array binding signal (z-score): 0.959
[22]
  glycan array binding signal (z-score): -0.122
[23]
  glycan array binding signal (z-score): -0.459
